B1: design_603_0b98da89-d791-4423-9b2d-fd1b7292da18_10_dldesign_0_cycle1_af2pred (protein)
chain: EKEKEELRKELLEKYEEVKKAVEEALKNASNPEVQAELAKVVHEFQELAAEVGAKYPEIAEEAKKLRKEAIEEAKKAVEKSK
B2: design_602_0a1f3d3d-7d26-454b-9b34-ebe8ef9bc7d4_595_dldesign_0_cycle1_af2pred (protein)
chain: AAAVKAKMQAIAAAAKDAAKRAKEVAEKTGSTEAEADAVRAQHLSDAATINANGTQAQADAAQARLDVLKARAEKLEKEAKE
B3: design_602_0a1f3d3d-7d26-454b-9b34-ebe8ef9bc7d4_1428_dldesign_0_cycle1_af2pred (protein)
chain: EEEEKKKKEYVEKIKKALKEVKEAGKKGTEEQKKLAAETADKLYELKAIAEFSNAEEAEKYAEKAEKLAKETLKKIKK
B4: design_602_0a1f3d3d-7d26-454b-9b34-ebe8ef9bc7d4_268_dldesign_0_cycle1_af2pred (protein)
chain: VEEKAKKYIEEAKKKAKEMKELGKKNPAAKENYDAAAKVWETAAKEIEKDPSKAEEYEKKAKKTIAVLLDAANAEL
B5: design_602_0a1f3d3d-7d26-454b-9b34-ebe8ef9bc7d4_881_dldesign_0_cycle1_af2pred (protein)
chain: EKEKAAKKIAELMDKAYDLISDGGEAEIKKGKELAKEAVKLGKEAGPELAKKAEKGLRALERLAEETEKALKK
B6: design_602_0a1f3d3d-7d26-454b-9b34-ebe8ef9bc7d4_1603_dldesign_0_cycle1_af2pred (protein)
chain: KNTLEKAAEAIQAYREEATAYAKEISKKEGKEAGEKAYEEFKKKVKELIALAKADPEAGLKEATKLLEELKAK
B7: design_603_0b98da89-d791-4423-9b2d-fd1b7292da18_215_dldesign_0_cycle1_af2pred (protein)
chain: MTEEEERALVRGAYRAAVEAAKDPANAADYLAKSKALADELIAKGSKKAIASAAFKLEGVAEAAAKDPATAEVAKAANATAKRLNAAL
B8: design_602_0a1f3d3d-7d26-454b-9b34-ebe8ef9bc7d4_299_dldesign_0_cycle1_af2pred (protein)
chain: EIGKIVDEALEKILELQAEAKKAGKEAAKEVDKVRKEMIKEAKKMAKEGKSAEEVKKFAEEKVEEAKKIAEEAKKK
B9: design_602_0a1f3d3d-7d26-454b-9b34-ebe8ef9bc7d4_348_dldesign_0_cycle1_af2pred (protein)
chain: IDVKATADKFLKATEEAAKKDAELGKKTAKKAIYTLDVLGEADPEYKEYTDKKKEEIKKTLAELTAKQKAKE
B10: design_602_0a1f3d3d-7d26-454b-9b34-ebe8ef9bc7d4_1768_dldesign_0_cycle1_af2pred (protein)
chain: EEKERAKKFGEGYGEAQLDLAESAMKKATKPEEVKKAAETAAERARKRAKEGTPEEAEELLKAAEKIEKLGKEYLAKL
B11: design_602_0a1f3d3d-7d26-454b-9b34-ebe8ef9bc7d4_990_dldesign_0_cycle1_af2pred (protein)
chain: MDKDGIAYSIKAKHIAEAALILGEKSTPEMAEVFKEVAELAKEAAEAALKDAETGKKLLKEVLKKAREAKKKAEEAKKA
B12: design_602_0a1f3d3d-7d26-454b-9b34-ebe8ef9bc7d4_1333_dldesign_0_cycle1_af2pred (protein)
chain: EKERKEKIAKILLESAKDAMKEAEKALKEGKAKKAMMLATLAVSSAKNAYDFGKEASKELAEEAKKALEEAKEMLKKVKKALE
B13: design_602_0a1f3d3d-7d26-454b-9b34-ebe8ef9bc7d4_1819_dldesign_0_cycle1_af2pred (protein)
chain: GSAIMDAQAKAVEIRTEAEKLAKEYKDLPTAKDFKKAAEIAREALKNGEEAIELSKKAEELLEKAKKKLKEELEKK
B14: design_602_0a1f3d3d-7d26-454b-9b34-ebe8ef9bc7d4_533_dldesign_0_cycle1_af2pred (protein)
chain: SLKEELAEKAEEKAKKAVEALKAYAKADPSKAEEMAAAAKKVKEAAERGKKGNVQEAGSAEVLAESALSAAEKKLKEL
B15: design_603_0b98da89-d791-4423-9b2d-fd1b7292da18_202_dldesign_0_cycle1_af2pred (protein)
chain: GSATVDALEKALDAREELLRLAKELPPERAELAEKLRAAAEELRETIRRAQKLSPEEGAALITAAAEKARALAKEVKAA
B16: design_602_0a1f3d3d-7d26-454b-9b34-ebe8ef9bc7d4_1408_dldesign_0_cycle1_af2pred (protein)
chain: AAAAAAAAKAALDLAKEQLKKAKEYKELAKKYKEEGNISKANSAEADAINAAHAAIVAATKAAADPKYAAEAKKVKDEAEKLEKEVLE
B17: design_603_0b98da89-d791-4423-9b2d-fd1b7292da18_39_dldesign_0_cycle1_af2pred (protein)
chain: EETFKKAVEELLKIAKEVYKKDPKAGSAAAGEIYRGKAEYEATGNLEVGVEELQKAAEIIKKADKELGEKAKKIVEEAKKK
B18: design_602_0a1f3d3d-7d26-454b-9b34-ebe8ef9bc7d4_576_dldesign_0_cycle1_af2pred (protein)
chain: AEAEKQAALAEASQLLLEANSFAKWVSEYAKELGQEDIAKKAEEAGKEYTKKAKAYIKAGKAEEAKKEAEKLLEEAEKLYKEAKEKA
B19: design_603_0b98da89-d791-4423-9b2d-fd1b7292da18_74_dldesign_0_cycle1_af2pred (protein)
chain: KEKVKKLEEEAIKALKELSKYRDNPEKAAEYAEKLYEKAFEMGIPLSIASRAAKLAKEGEEGAKEGVKLIKEEAKKVIEE
B20: design_602_0a1f3d3d-7d26-454b-9b34-ebe8ef9bc7d4_487_dldesign_0_cycle1_af2pred (protein)
chain: EEEKRIEEAKKKAREAAEKAREYGKKIIKLGYDPKKAAELAQKAQEARAEAEALPEKAEEAAKKAKEAAEELEKLLKEAEA
B21: design_602_0a1f3d3d-7d26-454b-9b34-ebe8ef9bc7d4_1902_dldesign_0_cycle1_af2pred (protein)
chain: DEKKKNLLRAAALTLEEAIEALDTDKNWGAALARSAARYAEEAGDEETAAIAREAAELAAAGGPEVAPEAKALLKEAAERLKKKI
B22: design_603_0b98da89-d791-4423-9b2d-fd1b7292da18_78_dldesign_0_cycle1_af2pred (protein)
chain: MSENVKFASELIRKVVKEAKKIGKEKGASEEAKKKAIEEVAKAIDKISEAAQKGDKEKAKAIAEEAIKKIKKILEEGA
B23: design_602_0a1f3d3d-7d26-454b-9b34-ebe8ef9bc7d4_244_dldesign_0_cycle1_af2pred (protein)
chain: AAAEAAKAKVKAIAAKSYAKNPEAGQYITLALAFAKRGDLEEALASLDEAEKEDPTNYPEARAAVLAYYAALKA
B24: design_602_0a1f3d3d-7d26-454b-9b34-ebe8ef9bc7d4_1230_dldesign_0_cycle1_af2pred (protein)
chain: AEAEKKAKEAVKLAEKYYEKAKELAKEAEKDPKLKEAAKKIKKDAEEIKKALEKGIKEGNEVEAAQTSKSLYRAAEAEYKRAKK
B25: design_602_0a1f3d3d-7d26-454b-9b34-ebe8ef9bc7d4_766_dldesign_0_cycle1_af2pred (protein)
chain: GELEALAERAAELVLDPEKAEEGVALVVERLRALTDPAEIARLVQLVQQALAEAAAKNPEKAAQLRAAAKRVVEAAREIVAEKAAAA
B26: design_602_0a1f3d3d-7d26-454b-9b34-ebe8ef9bc7d4_2169_dldesign_0_cycle1_af2pred (protein)
chain: SAFEILKVIEEKAKEVYEITKEENPKIAKKIAAAAYTAGVALGAGDEEEAKKVIEKGKALADKEGAEKGKKALEEAVEEVKKKAKE
B27: design_602_0a1f3d3d-7d26-454b-9b34-ebe8ef9bc7d4_1646_dldesign_0_cycle1_af2pred (protein)
chain: SEFKKKAKLISEAELLINRMAALSPEAAAGAKAILKLAEGGKQEEAEKKIKEIKAASPEEATKLAIEVGKKVAAE
B28: design_602_0a1f3d3d-7d26-454b-9b34-ebe8ef9bc7d4_1947_dldesign_0_cycle1_af2pred (protein)
chain: ATEEEVKAAVRETIKAAKKYVEAGGDAKEAAEIAHKAQEAKAEGIASGKLDEAYAKVKKLAEEAKAKAEEVEK
B29: design_602_0a1f3d3d-7d26-454b-9b34-ebe8ef9bc7d4_1422_dldesign_0_cycle1_af2pred (protein)
chain: DAFLKEAEKLKKKLTEELKKLKEEAKKLTPEVQKKVLEEVKEAEEALKKALELAKKGDKKEAGKAAQEALEKLAEARWLVNKAK
B30: design_602_0a1f3d3d-7d26-454b-9b34-ebe8ef9bc7d4_1719_dldesign_0_cycle1_af2pred (protein)
chain: GLAEEYKKKAEEAEEKAFNSKNVEAAYYYLKASQYYNAAAIYTKKGEEYLEKAKESYEKGKEYEKKGEEIEKK
B31: design_602_0a1f3d3d-7d26-454b-9b34-ebe8ef9bc7d4_1736_dldesign_0_cycle1_af2pred (protein)
chain: DLKEKVEKAEKILKKRKEKLEKAKEKGPKEAKKEAALAKEQMENLIEALKKILEEAKDDPETKAKAEKVIEEAKKLKEEAEKLEKE
B32: design_602_0a1f3d3d-7d26-454b-9b34-ebe8ef9bc7d4_1202_dldesign_0_cycle1_af2pred (protein)
chain: DEVEKILKEALEKMEEYKKKALEEAAKKDPETSKKLTELIEKRFEKREKELKEEMKKNKNDPEKAKRIGFHAVARAEITYEQAKLA
B33: design_602_0a1f3d3d-7d26-454b-9b34-ebe8ef9bc7d4_1205_dldesign_0_cycle1_af2pred (protein)
chain: LKERIEKLKEEGKKLEEEAEEMKDKDASAKLYQLAHAALAAAKRAEEALKAGNKEEAEKYLKIGEEAVKKGKEILKKGKA
B34: design_602_0a1f3d3d-7d26-454b-9b34-ebe8ef9bc7d4_1801_dldesign_0_cycle1_af2pred (protein)
chain: GKLVEEAKKALEEAKALAAKNPELAKMAEAALERFEKSLRAGLAAADGLASTAAKLGAEDPENAKLAELAGKAAELLFEAI
B35: design_602_0a1f3d3d-7d26-454b-9b34-ebe8ef9bc7d4_1060_dldesign_0_cycle1_af2pred (protein)
chain: GEEKEKKVEEIEKKAKEEAKKYAEEIAKALKDPEKMKKIATEATDKLLEMAEEMVETDKKAGKKAAEMIREGLRIMKETYEKERKKA
B36: design_602_0a1f3d3d-7d26-454b-9b34-ebe8ef9bc7d4_1317_dldesign_0_cycle1_af2pred (protein)
chain: MEEKKEEEARKVAHEAFRVAALAENVASAAEKKGDEEIAKKAKEARKTAEKAMELAREGNVKEARKLAKEARKVVEELRKKLEA
B37: design_602_0a1f3d3d-7d26-454b-9b34-ebe8ef9bc7d4_418_dldesign_0_cycle1_af2pred (protein)
chain: SEEAKKLAEEAKKEMGNIRLDAYDKASEVNVEEAKKIFEEAKEKIEKIAKETAELVPEYAEEILKGGEKAMKALERAAKDIEKAE
B38: design_602_0a1f3d3d-7d26-454b-9b34-ebe8ef9bc7d4_1707_dldesign_0_cycle1_af2pred (protein)
chain: AAAAEAFGKELAAMLDEAYDKSTEDLEKAKEVLAKLKAKAEAAPAEVAEYAKKALKTAKSIEDSIEIEEKLKK

The binders below were run against VTCN1, Q7Z7D3.
Sequence of VTCN1, Q7Z7D3 (Q7Z7D3 whole entry): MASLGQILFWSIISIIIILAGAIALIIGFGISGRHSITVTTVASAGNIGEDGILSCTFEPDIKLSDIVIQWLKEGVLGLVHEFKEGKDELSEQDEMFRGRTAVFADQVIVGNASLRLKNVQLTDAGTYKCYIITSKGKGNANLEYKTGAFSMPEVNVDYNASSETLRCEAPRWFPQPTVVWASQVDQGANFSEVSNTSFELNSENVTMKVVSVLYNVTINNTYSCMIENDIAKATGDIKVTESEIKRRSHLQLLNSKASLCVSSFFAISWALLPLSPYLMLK

Binding in a display sort, inactive:
B1 not found, B2 not found, B3 not found, B4 not found, B5 not found, B6 not found, B7 not found, B8 not found, B9 not found, B10 not found, B11 not found, B12 not found, B13 not found, B14 not found, B15 not found, B16 not found, B17 not found, B18 not found, B19 not found, B20 not found, B21 not found, B22 not found, B23 not found, B24 not found, B25 not found, B26 not found, B27 not found, B28 not found, B29 not found, B30 not found, B31 not found, B32 not found, B33 not found, B34 not found, B35 not found, B36 not found, B37 not found, B38 not found
